Test results as given in ChEMBL document CHEMBL3988442, “University of Dundee, Small-Polar-MMV Screening Library” (2021).
The whole screen tested about 48,000 compounds, of which about 13,000 (27%) showed an effect of 50% or more. This is one part of the list.

The molecules below were run on Wolbachia pipientis (assay: Anti-Wolbachia Cell-Based Screen). Conditions: 5 µM.
Type: functional
Set-up: scale not given: in the data most compounds retested in dose-response had high values

| SMILES | Percent Effect |
| --- | --- |
| Cc1ccccc1CN1CCC[C@H]1c1nc(-c2cncnc2N)no1 | -17.12% |
| Cc1ccccc1CS(=O)(=O)CC(=O)N(C)Cc1ccccc1 | -7.305% |
| CCc1cc(-c2ccnc3c2ccn3C)nc(N2CCOCC2)n1 | 67.54% |
| CNc1ncc(CN(C)C(=O)c2cccc(CC3CCNCC3)c2)cn1 | 3.587% |
| O=C(NCc1cn2cccnc2n1)C1CC(=O)N(Cc2ccccn2)C1 (configuration not stated) | -14.07% |
| Cc1nc(C2CCCNC2)cc(N(C)CCc2cn[nH]c2)n1 (configuration not stated) | 4.214% |
| O=C(NCCO)c1coc(Cn2cnc3ccccc32)n1 | -7.13% |
| COC(C)(C)CC(C)NC(=O)Nc1ccccn1 (configuration not stated) | 11.35% |
| CCOCC(=O)NCC1(NC(C)c2ccccc2)CCOCC1 (configuration not stated) | -5.882% |
| CC(C)c1cc(C(=O)N2CCc3ccccc3C2C(=O)O)n(C)n1 (configuration not stated) | 5.563% |
| COCC(=O)N1CCn2c(CN3CCN(C)CC3)cnc2C1.O=C(O)C(F)(F)F.O=C(O)C(F)(F)F | -7.166% |
| OCCN(Cc1cccnc1)c1ccc(Cl)cn1 | -7.592% |
| CC1CN(C(=O)Nc2ccc(Cl)c(C(=O)NC3CC3)c2)CC(C)(C)O1 (configuration not stated) | -20.36% |
| COCC1c2nnn(CC3CC3)c2CCN1C(=O)C1CCOCC1 (configuration not stated) | -9.696% |
| Cn1ncnc1NS(=O)(=O)c1ccccc1 | -4.376% |
| Cc1nn(C)c2nc(N3CCNC(=O)C3C(C)C)sc12 (configuration not stated) | -3.724% |
| CN(CCc1ccccc1)c1cnn(C)c(=O)c1Br | 67.25% |
| CN(C)C(=O)N1CC2(CCN(S(=O)(=O)C3CC3)CC2)c2ccccc21 | -5.03% |
| CCN(C1CCN(c2cccc(F)c2C(C)=O)CC1)S(C)(=O)=O | -1.557% |

| SMILES | Percent Effect |
| --- | --- |
| O=C(O)C(F)(F)F.O=C(c1ccsc1)N1CCc2onc(COc3ccccn3)c2C1 | -81.7% |
| Cc1nc(C)n(CC2CCCN2Cc2ncc(-c3ccccc3)o2)n1 (configuration not stated) | 119.8% |
| CN(C)CCOCc1nnc2n1CCN(Cc1ccco1)C2.O=C(O)C(F)(F)F.O=C(O)C(F)(F)F | -14.14% |
| CN1CCN([C@@H]2CN(C(=O)CCOc3ccccc3)C[C@H]2O)CC1 | 98.51% |
| CCc1cc(N(C)Cc2c(C)nn(C)c2C)n2nccc2n1 | -6.903% |
| CCc1nc(CN(C)C(=O)CSC)no1 | 99.89% |
| COc1ccc(N2CCNC(C(N)=O)C2)cc1 (configuration not stated) | 90.5% |
| Cc1nc2c(c(N(C)Cc3ccccc3-n3cccn3)n1)CCNCC2 | 14.94% |
| COc1ccc(CC(=O)N2Cc3nccn3CC(CN(C)C)C2)cc1.O=C(O)C(F)(F)F (configuration not stated) | 100.3% |
| CN(CCS(C)(=O)=O)C1CCCN(Cc2noc(C3CC3)n2)C1 (configuration not stated) | 107.2% |
| CC1CN(c2ncnc3cccc(F)c23)CCO1 (configuration not stated) | -3.165% |
| CC(C)n1cc(CN2CCCN(C(=O)c3ccoc3)CC2)cn1 | -9.039% |
| CCc1c(C)nc(SCc2ccccn2)[nH]c1=O | 110.7% |
| Cc1nn(CC(=O)N2CCN(Cc3cnn(C)c3C)CC2)cc1Br | 123% |
| CNS(=O)(=O)c1cccc(C(C)NCc2ccc(C)o2)c1 (configuration not stated) | -6.612% |
| Cc1occc1C(=O)N1C[C@@H]2OCCN(c3ncccn3)[C@@H]2C1.O=C(O)C(F)(F)F | 117.5% |
| CCNC(=O)C1CCN(Cn2nc(-c3ccccc3)oc2=O)CC1 | 32.26% |
| Cn1cccc1C(=O)N1C[C@H](OCC2CCOCC2)[C@H]2COC[C@H]21 | -0.3996% |
| CCOCC(=O)NCc1cc(C2CC2)n(C2CCCC2)n1 | 2.551% |

| SMILES | Percent Effect |
| --- | --- |
| Cc1ccc(C)c(-c2[nH]c3ccccc3c2C(=O)O)c1 | 107.7% |
| Cc1noc([C@@H]2C[C@H](NC(=O)Nc3cccc(F)c3)CN2C)n1 | -4.092% |
| COc1cc2cc(C(=O)O)n(C)c2cc1OC | -4.689% |
| CC(C)OC(=O)N1CCCC2(CCC(=O)N(CCc3c[nH]cn3)C2)C1 (configuration not stated) | 2.776% |
| CN(CC(=O)NC1CC1)S(=O)(=O)c1ccc(F)cc1Cl | -5.607% |
| Cc1ccc(CN2CCOC3(CCN(CC4CCOC4)CC3)C2)cc1.O=C(O)C(F)(F)F.O=C(O)C(F)(F)F (configuration not stated) | 104.9% |
| CCOC(C)C(=O)NCc1ccc(N(C)C)cc1 (configuration not stated) | 106.9% |
| CSc1ccc(NC(=O)Nc2ccc3c(c2)N(S(C)(=O)=O)CC3)cc1 | -6.619% |
| O=C(Cn1cc(-c2ccccc2)ncc1=O)Nc1ccncc1 | 8.409% |
| COCCNC(=O)c1nn(-c2cccc(C(C)C)c2)cc1O | -7.047% |
| CC(C)CC(NS(C)(=O)=O)C(=O)N(C)Cc1nnc2n1CCC2 (configuration not stated) | -5.124% |
| COc1ccc(N2CCC(C(=O)/N=c3/[nH]ccs3)CC2)nn1 | 7.434% |
| N#CCCNC(=O)CSc1ccc(F)cc1F | -9.893% |
| Cc1cc(C(=O)N2C[C@@H]3[C@@H](CN(C)CCCn4cccn4)[C@@H]3C2)c(C)o1 | 2.079% |
| CN1CC2(CCN(C(=O)c3ccc4nonc4c3)CC2)CC1=O | -11.27% |
| O=C(O)C(F)(F)F.O=C(c1ccoc1)N1CCOC2(COCCN(c3ncccn3)C2)C1 (configuration not stated) | 21.15% |
| CN(C)CCN(C)C(=O)Cn1cccc2cc(-c3ccc(F)cc3)nc1-2 | 149.6% |
| CCOc1cc2c(cc1C(=O)O)CCC2 | -16.22% |
| O=C1NC2(Nc3ncccc31)C(=O)Nc1c2ccc(Cl)c1F (configuration not stated) | -11.72% |
